HCV inhibitor: blocks hepatitis C virus. 340,000 tested, 3.4% active. Huh7.5.1 HCVcc-Cre infection, luciferase reporter, 44 h. Potency, µM (titrated, usually from 41.8 µM), for inactives: at the highest dose activity change, negative = inhibition, hits mostly inhibitors. AID 651820; also: potency is read from the fitted curve at half-maximal effect
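Seed cells (1,000/well) for 4 h; treat with compound and infect with HCVcc-Cre, moi about 0.5. Incubate 44 h, then detect luciferase activity.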
AmpC no deterg: AmpC beta-lactamase inhibition without detergent. P00811. AmpC nitrocefin hydrolysis, absorbance 480 nm, 0.0001% Triton. Potency, µM (doses to about 57.1 µM), for inactives: top-dose activity change, negative = inhibition, most hits filed as inhibitors. 330,000 tested, 0.52% active;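 also: potency is read from the fitted curve at half-maximal effect; plate controls were no compound for no effect and no enzyme for full effect; nearly all actives have a fitted effect of over 20% in size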
Target sequence (P00811 whole entry, looked up): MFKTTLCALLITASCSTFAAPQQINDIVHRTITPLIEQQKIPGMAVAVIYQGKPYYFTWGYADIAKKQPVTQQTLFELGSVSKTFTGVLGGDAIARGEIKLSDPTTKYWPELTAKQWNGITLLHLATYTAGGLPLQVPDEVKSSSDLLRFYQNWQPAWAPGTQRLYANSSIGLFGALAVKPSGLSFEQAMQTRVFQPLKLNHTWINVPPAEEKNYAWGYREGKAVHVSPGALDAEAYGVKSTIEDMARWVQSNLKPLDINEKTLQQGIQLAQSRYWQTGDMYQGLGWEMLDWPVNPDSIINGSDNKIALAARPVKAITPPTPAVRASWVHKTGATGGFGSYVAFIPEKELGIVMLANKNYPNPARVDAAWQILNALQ
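AmpC (5.3 nM in the dispensed reagent) in 20 mM phosphate pH 7.0 with 0.01% (detergent screen) or 0.0001% Triton X-100 was preincubated with compounds for 15 min at room temperature. Nitrocefin was then added from an 800 uM solution, and hydrolysis was followed at 480 nm.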
HCMV inh: inhibitors of human cytomegalovirus | 410,000 tested, 4.5% active | activity change, negative = inhibition, % at 57.5 µM | HFF cells, HCMV-luciferase reporter, 72 h; stronger effect = lower value; in the data active = activity change below about -60%; inconclusive = no clear call, values can overlap the other calls; inactive = above about -39%
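Screen run at 2 compound doses on HFFs infected with reporter HCMV, MOI 1 PFU/cell. Luciferase activity from cell lysates at 72 h post infection gave inhibition relative to buffer-only and Salinomycin wells.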
AmpC detergent: AmpC beta-lactamase inhibition with detergent present | 370,000 tested, 0.041% active | Potency, µM (top dose mostly 114 µM), inactives show at the highest dose activity change, negative = inhibition, most hits filed as inhibitors | P00811 | AmpC hydrolysis of nitrocefin, absorbance 480 nm, 0.01% Triton | AID 485294;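 also: potency is read from the fitted curve at half-maximal effect; 0% = no-compound wells and -100% = no-enzyme wells; nearly all actives have a fitted effect of over 25% in size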
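20 mM phosphate pH 7.0 + 0.01% (detergent screen) or 0.0001% Triton X-100; 5.3 nM AmpC reagent; cpd preinc 15 min RT; nitrocefin (800 uM stock) to start; A480 q20 s × 4 min; Activity was normalised to no-enzyme and no-compound control wells.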
FMDV inh: foot and mouth disease virus antiviral activity; FMDV antiviral cell-based qHTS; Potency, µM (series often up to 57.9 µM), for inactives: at the highest dose activity change, negative = inhibition, actives largely listed as inhibitors; 410,000 tested, 1.2% active; AID 1159524; calls by dose curve; tested in HEK293T cells; also: read-out not given here; potency is read from the fitted curve at half-maximal effect; nearly all actives have a fitted effect of over 45% in size
Active calls of the source: *; ? = inconclusive; · = not tested or not shown; ! = not confirmed by another sample; [ ] = remark or other dose. Most compounds without a hit are left out; they make up all but 7.3% or so of the library. Unless noted, calls follow the shape of the dose curve; as a rule, active = well fitted curve in the direction sought with a large enough effect; inconclusive = small, poorly fitted or top-dose-only effect, or another doubt; inactive = no such curve, though single readings can be large; an effect the other way counts as inactive or inconclusive. Unless noted, % is scaled to controls: 0 for no effect and ±100 for the full control effect.

SMILES | HCV inhibitor | AmpC no deterg | HCMV inh | AmpC detergent | FMDV inh
COc1cc2cnc(-c3ccsc3)c(-c3ccc(F)cc3)c2cc1OC | 6.31µM* | 58.8% | 13.7 | -0.1% | ?
COc1ccc(/C=C/C(=O)OCC(=O)c2ccc3c(c2)NC(=O)CO3)c(OC)c1 | 11.2µM* | -11.4% | ? | -3.7% | -22.2%
CCN(CC(=O)Nc1ccccc1OC)C(=O)c1ccc(NC(=O)c2cccs2)cc1 | ? | -41.6% | 0.0 | -1.1% | -1.4%
CCCN(CC(=O)Nc1ccccc1C)C(=O)C1CCN(S(=O)(=O)c2ccc(C)c(C)c2)CC1 | · | · | -61.4* | · | -16.0%
O=Cc1ccccc1-c1cn(CCCOCc2ccccc2)nn1 | -3.2% | 20.1% | 1.2 | ? | -2.0%
COc1ccc(CN2C(=O)C(C)N(C(=O)c3c(F)cccc3F)c3ccccc32)cc1 (stereo not given) | ? | -6.4% | ? | 2.2% | 35.5µM*
CC(=O)Nc1cccc(C(=O)OC2CCOC2=O)c1 (stereo not given) | 10.9% | -14.1% | 10.3 | ? | -17.9%
COc1ccccc1OCCCCN1CCN(C(c2ccccc2)c2ccccc2)CC1 | 11.2µM* | 142.1% | ? | 0.8% | -29.6%
CCOC(=O)N1CCC(NC(=O)CSCc2nc(-c3cccc(OC)c3)oc2C)CC1 | ? | 111.9% | -93.1* | ? | ?
CC1CCCC(C)N1C(=O)COC(=O)c1nn(C)c(=O)c2ccccc12 (stereo not given) | 2.7% | 5.0% | 16.8 | ? | -7.1%
COc1ccccc1C#Cc1cnc2c(c1)C(=O)N([C@H](C)CO)C[C@H](C)[C@@H](CN(C)S(=O)(=O)c1cn(C)cn1)O2 | · | · | 15.6 | · | -2.6%
COc1cccc(NC(=O)CSc2nc3ccc(NC(=O)c4ccco4)cc3s2)c1 | · | · | -35.5 | 21.2% | 39.8µM*
CC(C)c1ccc(C2(C)NC(=O)N(CC(=O)NC3CCCC(C)C3C)C2=O)cc1 (stereo not given) | ? | 42.7% | 10.5 | -7.7% | ?
Cc1ccc(C2=NN(S(=O)(=O)c3ccccc3)C(c3ccccc3O)C2)cc1 (stereo not given) | 14.1µM* | -55.9% | ? | 7.6% | 42.9%
COc1ccc(OC)c(Nc2cc(C)nc3ccc(C)cc23)c1 | 22.4µM* | · | -13.4 | · | ?
COC(=O)c1c(C)oc(C)c1S(=O)(=O)NCc1ccco1 | 19.7% | -17.6% | 136.6 | 4.9% | 52.9%
CCCCOC(=O)NS(=O)(=O)c1sc(CC(C)C)cc1-c1ccc(Cn2c(CC)nc3c(C)cc(C)nc32)cc1 | 12.6µM* | 91.0% | · | ? | ·
COc1cc(C(=S)N2CCOCC2)ccc1OS(=O)(=O)c1ccc(NC(C)=O)cc1 | ? | -10.0% | -72.9* | -8.5% | 12.6µM*
Cc1ccc(NC(=O)c2c(C(F)(F)F)nn(C)c2SCc2ccc(Cl)cc2)cc1C | 5.5% | 2.4% | 23.9 | ? | -8.2%
COc1ccc(NC(=O)c2cccc(N3C(=O)C4C5C=CC(C5)C4C3=O)c2)cc1Cl (stereo not given) | 10µM* | -17.8% | 13.4 | 1.1% | ?
CC1CCN(S(=O)(=O)c2ccc3c(c2)N(CC(=O)NC(C)c2ccccc2)C(=O)CO3)CC1 (stereo not given) | · | · | 8.2 | 9.1% | -7.6%
CC(=O)N1CCCc2ccc(NS(=O)(=O)c3ccc(C)c(C)c3)cc21 | ? | -20.7% | -33.6 | -3.8% | -6.6%
CCOC(=O)c1cc2c(=O)n3ccccc3nc2n(CC2CCCO2)c1=NC(=O)c1cccc(C)c1 (stereo not given) | · | · | -4.0 | -5.1% | 10.8%
Cn1c(COc2ccccc2)nnc1SCCN1CCOCC1 | 15.2% | -3.1% | 24.0 | -11.7% | 1.0%
CCOC(=O)c1cc(C#N)c(N2CCCNCC2)nc1C(F)(F)F | 15.8µM* | 22.5% | 0.8 | 1.6% | -8.6%
SMILES | HCV inhibitor | AmpC no deterg | HCMV inh | AmpC detergent | FMDV inh
CCCCc1oc2ccccc2c1C(=O)c1cc(I)c(OCCN(CC)CC)c(I)c1 | 4.1%[8.37 µM] | 65.0% | -63.0* | -3.3% | ?
Cc1ccc(C23CC4CC(CC(C(=O)N5CCN(C)CC5)(C4)C2)C3)cc1 | 2.51µM* | 143.0% | 0.0 | -4.7% | ?
Cc1ccc(Cn2ncc3c(N4CCCC4)ncnc32)cc1 | ? | 24.7% | -27.6 | ? | -24.7%
CCOc1ccc(CCNC(=O)C2Cc3ccccc3N2C(=O)CC)cc1OCC (stereo not given) | · | · | 2.2 | 12.6% | -10.1%
C[C@@H]1CN([C@H](C)CO)C(=O)CCCn2cc(nn2)CO[C@H]1CN(C)C(=O)Cc1ccccc1 | · | · | 5.9 | · | -14.7%
CC(=O)NCC1CCCN(C(=O)c2ccc(OC3CCN(Cc4ccccn4)CC3)cc2)C1 (stereo not given) | 11.7% | 7.4% | -27.6 | -8.0% | 1.5%
COc1ccccc1N(C)S(=O)(=O)c1ccc(C(=O)Nc2ccc(N3CCOCC3)cc2)cc1 | 10µM* | 56.2% | -61.7* | 4.3% | 39.8µM*
C[C@H]1CN([C@@H](C)CO)C(=O)c2c(c3ccccc3n2C)-c2ccccc2CO[C@H]1CN(C)C(=O)Nc1cccc(F)c1 | · | · | -28.6 | · | ·
COc1ccc(NC(=O)CSc2nc(-c3ccco3)cc(C(F)(F)F)n2)cc1OC | · | · | ? | -3.2% | ?
COc1ccc(/C=C2/SC(=S)N(CCCC(=O)Nc3cccc(O)c3)C2=O)cc1 | ? | -42.5% | -97.1* | -5.3% | 4.2%
CC(C)NS(=O)(=O)c1ccc(NC(=O)C(C)OC(=O)CCC(=O)c2cccs2)cc1 (stereo not given) | 13.2% | -21.2% | -15.4 | -6.7% | 0.3%
N#CCOC(=O)C1CCN(S(=O)(=O)c2ccc3c(c2)OCCO3)CC1 | 1.4% | -4.6% | -9.4 | 0.0% | -19.1%
COc1ccc(-c2noc(N3CCC(C(=O)Nc4cccc(OC)c4)CC3)n2)cc1 | 22.4µM* | -9.5% | -30.4 | ? | -21.9%
CC1CN(S(=O)(=O)c2cccc(C(=O)OCc3cc(=O)oc4cc(O)ccc34)c2)CC(C)O1 (stereo not given) | 10µM*! | -48.3% | 27.5 | -9.2% | 22.4µM*
On1ccccc1=S | 6.31µM* | -41.7% | -98.9* | ? | ?
O=c1c2cccc3c2c(nn1CN1CCOCC1)-c1ccccc1-3 | ? | -17.2% | · | -11.0% | -10.9%
Cn1c(OCc2cccnc2)nc2c1c(=O)n(Cc1ccc(Cl)cc1)c(=O)n2C | 11.2µM* | · | ? | · | ?
COc1ccc(C2CC(c3cccc(Cl)c3)=NN2c2ccc(S(N)(=O)=O)cc2)cc1 (stereo not given) | 12.6µM* | -24.1% | 1.1 | · | ?
CCCc1c(Cc2cccc(F)c2)ncn1CCc1ccccc1OC | · | · | -61.1* | · | ·
CCn1c(-c2ccccc2F)nc2cc(NC(C)=O)cc(C(=O)N3CCC[C@H]3C(=O)OC)c21 | · | · | · | · | 15.5%
O=[N+]([O-])c1ccc(NC(=S)NCCc2ccc(Cl)cc2)cc1 | ? | 0.141µM* | -106.8* | 0.3% | 8.6%

High-throughput results deposited in PubChem BioAssay by National Center for Advancing Translational Sciences (NCATS).
